This is an account of results in PubChem BioAssay (NCATS).

Results filed as inconclusive are left out. Entries that show only a call come without a potency. Active and inactive are the calls of the source. Calls come from the whole dose curve; as a rule, active = well fitted cell-killing curve with a large enough effect; inconclusive = small, poorly fitted or top-dose-only effect, or effect the other way; inactive = flat fitted curve, though single readings scatter.

In one experiment the test system is C33A. The experiment can be described thus: Primary qHTS to identify gynecologic anti-cancer compounds using libraries of approved drugs and bioactive compounds (AID 1345084). Note: nearly all actives have a fitted effect of over 55% in size. The settings on record: Gynecologic cancer cell panel viability, ATPlite luminescence, 48 h; series mostly up to 57.5 µM. In outline: (§1)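 Cytotoxicity screen measuring ATP content by luciferase luminescence. Each compound is applied at five concentrations for 48 h at 37 C with 5% CO2.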
As to `C=CC(C)(C)C12C=C(O)C(=O)N3/C(=C\c4cnc[nH]4)C(=O)NC31N(OC)c1ccccc12` (configuration not stated), the Potency entry is “inactive”.

Regarding `FC(F)(F)c1ccc(N2CCNCC2)nc1Cl`, the Potency entry is “inactive”.

With `C[C@@H](CN1CCC(n2c(=O)[nH]c3cc(Br)ccc32)CC1)NC(=O)[C@@H]1C[C@H]1c1ccccc1`, the Potency entry is “inactive”.

In the case of `O=C(NCCN1CCC2(CC1)C(=O)NCN2c1cccc(F)c1)c1ccc2ccccc2c1`, the Potency result is “inactive”.

In the next experiment the test system is CAOV3. The experiment is described as above. Particulars: Gynecologic cancer cell panel viability, ATPlite luminescence, 48 h; series mostly up to 57.5 µM. In outline:
as §1
A general note: In ATP-based viability assays light output follows the ATP content of the culture.
Consider `C=CC(C)(C)C12C=C(O)C(=O)N3/C(=C\c4cnc[nH]4)C(=O)NC31N(OC)c1ccccc12` (configuration not stated), for which the Potency entry was “inactive”.

Regarding `FC(F)(F)c1ccc(N2CCNCC2)nc1Cl`, the Potency entry is “inactive”.

For `C[C@@H](CN1CCC(n2c(=O)[nH]c3cc(Br)ccc32)CC1)NC(=O)[C@@H]1C[C@H]1c1ccccc1`, the Potency result was “inactive”.

Take `O=C(NCCN1CCC2(CC1)C(=O)NCN2c1cccc(F)c1)c1ccc2ccccc2c1`: the Potency entry is “inactive”.

A further experiment relates to CASKI. Described as above. Particulars: Gynecologic cancer cell panel viability, ATPlite luminescence, 48 h; series mostly up to 57.5 µM. In short, it runs like this:
as §1
For `C=CC(C)(C)C12C=C(O)C(=O)N3/C(=C\c4cnc[nH]4)C(=O)NC31N(OC)c1ccccc12` (configuration not stated), the Potency result was “inactive”.

For `FC(F)(F)c1ccc(N2CCNCC2)nc1Cl`, the Potency entry was “inactive”.

On to `C[C@@H](CN1CCC(n2c(=O)[nH]c3cc(Br)ccc32)CC1)NC(=O)[C@@H]1C[C@H]1c1ccccc1`, for which the Potency result is “inactive”.

On to `O=C(NCCN1CCC2(CC1)C(=O)NCN2c1cccc(F)c1)c1ccc2ccccc2c1`, for which the Potency entry is “inactive”.

The test system of another experiment is Es-2. The experiment is described as above. The settings on record: Gynecologic cancer cell panel viability, ATPlite luminescence, 48 h; series mostly up to 57.5 µM. In short, it runs like this:
as §1
Regarding `C=CC(C)(C)C12C=C(O)C(=O)N3/C(=C\c4cnc[nH]4)C(=O)NC31N(OC)c1ccccc12` (configuration not stated), the Potency result was “inactive”.

For the molecule `FC(F)(F)c1ccc(N2CCNCC2)nc1Cl`, the Potency entry was “inactive”.

`C[C@@H](CN1CCC(n2c(=O)[nH]c3cc(Br)ccc32)CC1)NC(=O)[C@@H]1C[C@H]1c1ccccc1`: the Potency result was “inactive”.

As for `O=C(NCCN1CCC2(CC1)C(=O)NCN2c1cccc(F)c1)c1ccc2ccccc2c1`, the Potency entry is “inactive”.

Another experiment relates to HeLa. The experiment is described as above. The settings on record: Gynecologic cancer cell panel viability, ATPlite luminescence, 48 h; series mostly up to 57.5 µM. In short, it runs like this: as §1
In the case of `C=CC(C)(C)C12C=C(O)C(=O)N3/C(=C\c4cnc[nH]4)C(=O)NC31N(OC)c1ccccc12` (configuration not stated), the Potency result was “inactive”.

Consider `O=C(NCCN1CCC2(CC1)C(=O)NCN2c1cccc(F)c1)c1ccc2ccccc2c1`, for which the Potency result is “inactive”.

For `CN(C(=O)CN1C(=O)COc2cc(Cl)c(Cl)cc21)[C@@H](CN1CCCC1)c1ccc(-c2cccc(C(N)=O)c2)cc1`, the Potency result was “inactive”.

The test system of a further experiment is Hek293T. Described as above. The settings on record: Gynecologic cancer cell panel viability, ATPlite luminescence, 48 h, control line for the selectivity index; series mostly up to 57.5 µM. In short, it runs like this:
as §1
As to `FC(F)(F)c1ccc(N2CCNCC2)nc1Cl`, the Potency result was “inactive”.

Consider `C[C@@H](CN1CCC(n2c(=O)[nH]c3cc(Br)ccc32)CC1)NC(=O)[C@@H]1C[C@H]1c1ccccc1`, for which the Potency result is “inactive”.

Turning to `O=C(NCCN1CCC2(CC1)C(=O)NCN2c1cccc(F)c1)c1ccc2ccccc2c1`, the Potency result is “inactive”.
